TROY signal inh = TROY signaling inhibition; Q293 LMP1-TROYcd NF-kB luciferase reporter, 4 h; inhibition, % at 10 µM; 0.98% of 360,000 active; AID 1347056;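 active = compounds whose plate-normalised and pattern-corrected inhibition of the luciferase reporter signal at the single screening dose is 50% or more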
LGR2 antag = inhibitors of bursicon-induced Drosophila LGR2 receptor cAMP signaling; HEK293 LGR2, CRE-luciferase, bursicon-stimulated, 4 h; inhibition, % at 9.99 µM; 0.35% of 380,000 active;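 active = drop in luminescence signal, shown as inhibition above about 50% in the replicate tests, limit read from the data, passing the limit was not always enough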;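 note: agonist challenge used bursicon conditioned medium at about half maximal strength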
PAX8 inh HTS = lowers PAX8-driven luciferase in RMG-I cells. RMG-I TPO-luciferase reporter, SteadyGlo, 24 h. inhibition, % at 12.6 µM. 1.2% of 360,000 active;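 active = mean replicate inhibition at least 60% with every replicate also reaching 60%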;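 note: luciferase light reporting Pax8 driven TPO promoter activity; plate controls were median of neutral control wells for no effect and mitoxantrone controls for full effect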
EWS-Fli block = blocks EWS/Fli oncoprotein-driven transcription. inhibition, % at 12.6 µM. A673 NR0B1-luciferase reporter, viability-normalised. 0.67% of 350,000 active;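 active = mean inhibition of at least 50% after viability correction, with every replicate also passing that limit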;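 note: firefly luciferase signal divided by Alamar Blue viability fluorescence both relative to DMSO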
TWEAK Fn14 block = TWEAK-Fn14 signaling inhibition | TWEAK-stimulated Fn14 reporter cells, luciferase luminescence, 8 h | inhibition, % at 10 µM | 2% of 360,000 active; in the data active = inhibition above about 50%
An asterisk follows results filed as active; ? = inconclusive; / = no result shown. A selection: hits, their analogues and other compounds. The true share with any hit is near 2.8%.

SMILES	TROY signal inh	LGR2 antag	PAX8 inh HTS	EWS-Fli block	TWEAK Fn14 block
C[C@@H]1CN([C@H](C)CO)S(=O)(=O)c2ccc(C#C[C@@H](C)O)cc2O[C@H]1CN(C)Cc1ccc(-c2ccccc2)cc1	/	2.6	?	37.3	/
Cc1cc2c(c(/C=C/C(=O)c3ccccc3)c1)OC1(C=C2)Oc2ccccc2C(=O)N1C (configuration not stated)	17.4	50.2*	10.6	43.2	69.0*
CCOc1ccc(C(=O)NCCn2cc(SCC(=O)Nc3cc(C)on3)c3ccccc32)cc1	56.2*	/	-22.8	/	17.1
CC(C)c1ccc(C2C3=C(CC(C)(C)CC3=O)NC3=C2C(=O)c2ccccc23)cc1 (configuration not stated)	36.1	35.8	/	19.7	60.5*
O=S(=O)(CCSc1nc2ccccc2o1)c1nc2ccccc2s1	67.0*	?	/	0.8	91.4*
CCC(=O)NC(c1ccc(C)cc1)c1cc([N+](=O)[O-])c2cccnc2c1O (configuration not stated)	-9.0	21.8	12.3	/	23.1
O=c1cc(-c2c(F)c(F)c(F)c(F)c2F)oc2ccccc12	65.7*	67.2*	/	48.8	5.7
CCCNC(=O)N(C)C[C@H]1Oc2cc(-c3ccncc3)ccc2S(=O)(=O)N([C@@H](C)CO)C[C@@H]1C	/	-30.7	-15.4	-14.8	/
COc1cccc(NC(=O)C[C@@H]2CC[C@@H]3[C@H](COc4ccc(NC(=O)C5CCCCC5)cc4C(=O)N3C)O2)c1	/	-14.0	5.6	-3.1	/
O=C(CCS(=O)(=O)c1ccc(Cl)cc1)N1CCCc2ccccc21	64.9*	0.4	/	/	53.1*
CN1C(=O)/C(=C/c2cc(N=Nc3ccccc3)ccc2O)SC1=S	54.4*	36.3	/	/	64.8*
CC(=O)Nc1cccc(NC(=O)c2ccc3c(c2)CCN3S(=O)(=O)c2ccccc2)c1	-4.7	18.6	3.8	1.4	12.1
O=C(OCC(=O)N1CCc2ccccc21)c1ccccc1F	-19.6	-122.9	-6.9	-6.4	-19.1
COc1ccc(S(=O)(=O)N2CCN(C(=O)COc3ccc4c(C)cc(=O)oc4c3)CC2)cc1	/	/	15.3	/	/
CC(=O)c1ccc(N=Nc2ccc(N(C)C)cc2)cc1	54.0*	/	-157.2	26.3	103.8*
CCCC#Cc1ccc([C@H]2[C@H]3CN(S(=O)(=O)c4ccccc4C)CC(=O)N3[C@H]2CO)cc1	/	16.2	/	-1.5	/
C[C@H]1CN([C@@H](C)CO)S(=O)(=O)c2ccc(C3=CCCC3)cc2O[C@@H]1CN(C)S(=O)(=O)c1cn(C)cn1	/	23.2	-10.8	2.6	/
C[C@H]1CCCCO[C@@H](CN(C)C)[C@@H](C)CN([C@@H](C)CO)C(=O)c2cc(NC(=O)Nc3ccc(C(F)(F)F)cc3)ccc2O1	/	-3.9	88.2*	-6.1	/
CC(=O)n1c(-c2ccccc2)c(CO)c2ccccc21	17.4	-12.0	-9.5	-10.6	-8.8
O=C(C[n+]1cccc(CNC(=O)c2ccc(OC(F)F)cc2)c1)Nc1ccc(SC(F)F)cc1	-11.4	-4.5	67.2*	/	-18.8
COc1ccc2c(c1)C(=O)N1[C@H]3c4cc(Cl)ccc4OC[C@@H]3[C@H](c3ccccc3)[C@]1(C)C(=O)N2	-13.6	14.4	28.3	49.5	-8.8
Cc1cc(C(=O)COC(=O)C2=COCCO2)c(C)n1-c1ccc2c(c1)OCO2	-21.3	/	-78.9	/	-10.7
C[C@H]1CCCCO[C@@H](CN(C)S(=O)(=O)c2cccs2)[C@@H](C)CN([C@@H](C)CO)C(=O)c2cc(NS(=O)(=O)c3cn(C)cn3)ccc2O1	/	-9.8	18.6	-4.7	/
C/C(=N\NC(=O)COc1ccccc1-c1ccccc1)c1ccccn1	21.7	24.6	81.1*	0.0	-71.0
O=C1OCCC1Sc1nnc(-c2ccc(Br)cc2)o1 (configuration not stated)	-1.7	/	/	/	59.3*
SMILES	TROY signal inh	LGR2 antag	PAX8 inh HTS	EWS-Fli block	TWEAK Fn14 block
Cc1ccc(N=C/C(C(=O)C(F)(F)F)=C(\O)c2cccs2)cc1	-42.3	/	-19.8	/	83.4*
CCCN(CCC)S(=O)(=O)c1ccc(NC(=O)c2cc(C(=O)OC)cc([N+](=O)[O-])c2)cc1	10.0	/	66.1*	/	22.2
C[C@@H]1CN([C@H](C)CO)C(=O)c2cc(-c3ccncc3)cnc2O[C@H]1CN(C)C(=O)c1ccncc1	/	6.5	/	-9.9	/
CC(=O)Oc1ccccc1C(=O)C=Cc1cccc([N+](=O)[O-])c1	19.6	101.4*	15.2	43.5	82.6*
CC(=O)N1c2ccc(S(=O)(=O)N3CCC(C(=O)Nc4cccc(C)n4)CC3)cc2CC1C (configuration not stated)	20.6	-11.1	28.9	21.0	27.6
Cc1ccc(-c2ccc3c(c2)O[C@H](CN(C)Cc2ccncc2)[C@@H](C)CN([C@@H](C)CO)S3(=O)=O)cc1	/	-7.2	/	71.6*	/
CCOC(=O)C(=Cc1ccc(OCc2ccc([N+](=O)[O-])cc2)c(OC)c1)C(=O)OCC	30.2	/	/	/	58.1*
CCC(=O)N(C)C[C@@H]1Oc2ncc(-c3ccccc3OC)cc2C(=O)N([C@H](C)CO)C[C@@H]1C	/	-11.2	/	-8.1	/
Cn1cnc([N+](=O)[O-])c1Sc1nc(N)nc2c1ncn2C1CC(O)C(CO)O1 (configuration not stated)	5.6	-15.7	74.1*	32.6	34.1
O=C(Nc1c(Cl)cccc1Cl)Oc1cccc2cccnc12	35.7	4.3	73.3*	26.2	-5.5
Cc1ccc(S(=O)(=O)N(C)C)cc1NC(=O)COc1ccccc1C(=O)Nc1ccccc1	8.1	-9.1	13.1	11.2	20.4
CCC(=O)NC(=S)Nc1ccc(NC(=O)c2cccnc2)cc1	1.2	-7.5	-16.0	4.2	72.2*
C[C@H]1CN([C@@H](C)CO)C(=O)c2cccc(NC(=O)Nc3ccc(F)cc3)c2O[C@@H]1CN(C)CC1CCCCC1	/	10.0	-7.5	3.7	/
C[C@H](CO)N1C[C@H](C)[C@H](CN(C)Cc2ccc(-c3ccccc3)cc2)Oc2c(NC(=O)c3ccc(-c4nccs4)cc3)cccc2C1=O	/	13.4	-14.3	1.5	/
CCc1ccc(C(=O)COC(=O)c2n[nH]c3ccccc23)cc1	12.2	-19.7	-90.7	-11.4	62.4*
Cc1cc(C)c2c(N)c(C(=O)Nc3nccs3)sc2n1	-11.1	/	-111.0	/	65.9*
COCCNC(=O)C[C@H]1CC[C@@H](NC(=O)NC2CCCC2)[C@@H](CO)O1	/	-5.8	4.6	6.5	/
O=C(NCCC1=CCCCC1)NC12CC3CC(CC(C3)C1)C2	62.6*	/	-164.5	/	48.4
O=c1cc(CSc2nnc(-c3cccs3)n2Cc2ccccc2)nc2sc3ccccc3n12	45.2	/	27.1	/	52.6*
O=C(NCc1ccc(F)cc1)[C@@H]1[C@@H](CO)[C@@H]2Cn3c(cccc3=O)[C@@H]2N1CC1CC1	/	3.4	3.6	1.9	/
COc1ccccc1NC(=O)N[C@H]1CC[C@H](CC(=O)NCc2ccc(Cl)c(Cl)c2)O[C@H]1CO	/	2.7	/	/	/
CCOC(=O)NC1CCc2cc(OC)c(OC)c(OC)c2-c2ccc(OC)c(=O)cc21 (configuration not stated)	11.8	20.6	73.4*	47.5	0.5

Screening results from PubChem BioAssay.
